Measurements: PubChem BioAssay (Tox21)
Results filed as inconclusive are left out. Calls of active or inactive are those of the source. Unless noted, calls follow the shape of the dose curve; as a rule, active = well fitted curve in the direction sought with a large enough effect in the repeat runs; inconclusive = weak or mixed curves; inactive = no such curve, though single readings can be large; an effect the other way counts as inactive or inconclusive.

Assays:
[1] = target: Luciferin 4-monooxygenase (Photinus pyralis) (UniProt P08659); experiment: qHTS assay to identify small molecule inhibitors of firefly luciferase (AID 1224835); also: nearly all actives have a fitted effect of over 25% in size; also: potency is read from the fitted curve at half-maximal effect
Chain of Luciferin 4-monooxygenase (Photinus pyralis) (P08659 whole entry, looked up): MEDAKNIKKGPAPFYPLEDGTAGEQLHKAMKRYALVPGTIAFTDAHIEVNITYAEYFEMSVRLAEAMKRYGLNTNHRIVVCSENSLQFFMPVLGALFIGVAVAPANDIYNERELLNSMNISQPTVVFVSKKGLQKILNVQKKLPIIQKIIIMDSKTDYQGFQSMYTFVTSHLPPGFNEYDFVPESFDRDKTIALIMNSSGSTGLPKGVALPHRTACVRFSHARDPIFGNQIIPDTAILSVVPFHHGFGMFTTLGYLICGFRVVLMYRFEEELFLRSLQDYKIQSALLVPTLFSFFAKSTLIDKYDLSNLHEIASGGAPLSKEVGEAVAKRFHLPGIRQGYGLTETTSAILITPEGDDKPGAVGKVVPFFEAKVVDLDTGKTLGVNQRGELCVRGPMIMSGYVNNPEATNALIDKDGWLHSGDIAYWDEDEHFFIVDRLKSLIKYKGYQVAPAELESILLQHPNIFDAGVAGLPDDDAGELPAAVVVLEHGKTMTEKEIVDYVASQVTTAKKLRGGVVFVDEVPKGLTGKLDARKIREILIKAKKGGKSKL
In short: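 Biochemical qHTS: compounds run as interplate titrations against purified firefly enzyme, with D-luciferin and ATP each at its KM concentration. Light output recorded by CCD imaging.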

[2] = qHTS assay to identify small molecule agonists of the constitutive androstane receptor (CAR) signaling pathway - cell viability counter screen (AID 1224836); also: series mostly up to about 92 µM; nearly all actives have a fitted effect of over 45% in size
In short: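 Double-stable HepG2 hepatoma cells (hCAR plus CYP2B6-2.2kb) are treated for 23 h at 37 C with test compounds in 15-point concentration series. PK11195 at 0.75 uM final is co-added. Cell viability is quantified by CellTiter-Fluor.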

[3] = target: Nuclear receptor subfamily 1 group I member 3 (Homo sapiens) (UniProt Q14994); experiment: qHTS assay to identify small molecule antagonists of the constitutive androstane receptor (CAR) signaling pathway (AID 1224838);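 also: HepG2 cells stably expressing hCAR with CYP2B6 luciferase reporter stimulated by CITCO; nearly all actives have a fitted effect of over 40% in size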; also: potency is read from the fitted curve at half-maximal effect
Chain of Nuclear receptor subfamily 1 group I member 3 (Homo sapiens) (Q14994 whole entry, looked up): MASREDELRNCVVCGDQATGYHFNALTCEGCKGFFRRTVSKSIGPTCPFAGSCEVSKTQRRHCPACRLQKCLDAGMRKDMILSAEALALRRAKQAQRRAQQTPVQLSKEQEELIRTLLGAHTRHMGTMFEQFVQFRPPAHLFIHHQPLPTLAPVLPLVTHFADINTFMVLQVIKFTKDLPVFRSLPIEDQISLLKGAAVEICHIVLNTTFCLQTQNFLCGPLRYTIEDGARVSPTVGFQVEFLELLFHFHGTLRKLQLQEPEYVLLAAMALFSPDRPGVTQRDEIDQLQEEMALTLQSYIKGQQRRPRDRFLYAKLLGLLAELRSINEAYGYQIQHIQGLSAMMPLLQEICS
In short: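 Human hepatoma HepG2 cells expressing hCAR and a CYP2B6 promoter (2.2 kb) luciferase construct; compound titration (15 points) with 50 nM CITCO final, 24 h at 37 C/5% CO2; luminescence via ONE-Glo after 30 min at room temperature.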

[4] = target: Nuclear receptor subfamily 1 group I member 3 (Homo sapiens) (UniProt Q14994); experiment: qHTS assay to identify small molecule agonists of the constitutive androstane receptor (CAR) signaling pathway (AID 1224839); also: nearly all actives have a fitted effect of over 15% in size; also: potency is read from the fitted curve at half-maximal effect
In short: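 Readout: firefly luciferase luminescence via ONE-Glo. System: HepG2 double-stable for hCAR and CYP2B6-2.2kb. Conditions: 15-point compound titration, PK11195 at 0.75 uM final, 24 h incubation.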

[5] = qHTS assay to identify small molecule antagonists of the estrogen related receptor signaling pathway with the pleiotropic PPARgamma coactivator (PGC) from Tox21 10K library - cell viability counter screen (AID 1224840; active = well fitted cell-killing curve with a large enough effect in the repeat runs, not every such curve was filed as active; also: nearly all actives have a fitted effect of over 40% in size; also: potency is read from the fitted curve at half-maximal effect)
In short: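 Seeded PGC/ERR cells (2,000/well, 6 h, 37 C/5% CO2) get compound by pin tool; 17.5 h incubation at 37 C; CellTiter-Fluor added, 30 min, fluorescence measured.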

[6] = qHTS assay to identify small molecule agonists of the estrogen related receptor signaling pathway with the pleiotropic PPARgamma coactivator (PGC) from Tox21 10K library (AID 1224842); also: nearly all actives have a fitted effect of over 15% in size; also: potency is read from the fitted curve at half-maximal effect
In short: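 PGC/ERR reporter cell line, 2,000 cells per well, incubated 6 h at 37 C before 23 nL compound in DMSO was added. After 18 h at 37 C, One-Glo luminescence read following 30 min at room temperature.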

[7] = qHTS assay to identify small molecule antagonists of the estrogen related receptor signaling pathway with the pleiotropic PPARgamma coactivator (PGC) from Tox21 10K library (AID 1224841; call rule not given here; also: actives are mostly falling curves and most rising ones were filed inactive; nearly all actives have a fitted effect of over 50% in size; also: potency is read from the fitted curve at half-maximal effect)
In short: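 Test chemicals dissolved in DMSO were applied to pre-incubated (6 h) PGC/ERR cells at 2,000 cells/well for an 18 h, 37 C treatment; reporter luminescence was then read using One-Glo.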

[8] = target: Thyrotropin receptor (Homo sapiens) (UniProt P16473); experiment: qHTS assay to identify small molecule agonists of the thyroid stimulating hormone receptor (TSHR) signaling pathway (AID 1224843; calls by dose curve; also: nearly all actives have a fitted effect of over 45% in size)
Chain of Thyrotropin receptor (Homo sapiens) (P16473 whole entry, looked up): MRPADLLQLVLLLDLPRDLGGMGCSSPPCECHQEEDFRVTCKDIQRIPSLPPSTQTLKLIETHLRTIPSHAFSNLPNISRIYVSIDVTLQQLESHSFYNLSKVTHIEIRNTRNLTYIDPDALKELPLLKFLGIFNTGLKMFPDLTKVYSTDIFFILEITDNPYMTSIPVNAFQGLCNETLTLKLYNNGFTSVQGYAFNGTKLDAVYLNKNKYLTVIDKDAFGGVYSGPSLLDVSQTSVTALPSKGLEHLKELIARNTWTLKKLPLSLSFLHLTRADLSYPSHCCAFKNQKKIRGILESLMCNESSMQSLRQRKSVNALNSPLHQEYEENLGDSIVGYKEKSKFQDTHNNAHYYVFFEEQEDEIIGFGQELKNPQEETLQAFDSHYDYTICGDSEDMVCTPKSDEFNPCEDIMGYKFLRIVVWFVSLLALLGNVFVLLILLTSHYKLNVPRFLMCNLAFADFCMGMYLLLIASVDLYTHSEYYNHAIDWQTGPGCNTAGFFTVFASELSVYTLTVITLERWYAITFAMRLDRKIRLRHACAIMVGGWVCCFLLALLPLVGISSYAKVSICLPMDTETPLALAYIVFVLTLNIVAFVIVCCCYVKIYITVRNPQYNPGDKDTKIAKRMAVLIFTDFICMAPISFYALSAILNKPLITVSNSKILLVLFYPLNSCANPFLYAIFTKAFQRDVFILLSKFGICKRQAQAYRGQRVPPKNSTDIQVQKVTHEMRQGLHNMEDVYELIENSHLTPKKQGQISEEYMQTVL
In short: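 Agonist-mode screen: TSHR HEK293 cells received test chemicals for half an hour at room temperature, then HTRF cAMP detection reagents for one hour prior to fluorescence measurement. Each chemical ran as a 15-concentration series, triplicated.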

[9] = qHTS assay to identify small molecule antagonists of the constitutive androstane receptor (CAR) signaling pathway - cell viability counter screen (AID 1224837); also: series mostly up to about 92 µM; nearly all actives have a fitted effect of over 45% in size
In short: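 To flag cytotoxic false antagonists, HepG2 hCAR/CYP2B6-2.2kb cells were treated 23 hr with 15-concentration compound series and 50 nM CITCO at 37 C/5% CO2; CellTiter-Fluor fluorescence was the measured end point.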

[10] = qHTS assay to identify small molecule antagonists of the estrogen related receptor (ERR) signaling pathway from Tox21 library - cell viability counter screen (AID 1224834); also: potency is read from the fitted curve at half-maximal effect; nearly all actives have a fitted effect of over 30% in size
In short: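 Seeded ERR cells were rested 6 h at 37 C/5% CO2 before compounds, positive and negative controls or DMSO were added. Incubation continued for 17.5 h, and viability was then quantified by CellTiter-Fluor fluorescence.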

Measured: Potency

CCOC(=O)NCCOc1ccc(Oc2ccccc2)cc1
active: [1] 31.7 µM | [4] 48.6 µM
inactive: [2] | [3] | [5] | [6]

C[C@H](CCC(=O)O)[C@H]1CC[C@H]2[C@@H]3CC[C@@H]4C[C@H](O)CC[C@]4(C)[C@H]3C[C@H](O)[C@]12C
inactive: [1] | [3]

COc1ccc(C(=O)c2ccc(OC)cc2O)c(O)c1
active: [1] 28.5 µM | [4] 9.76 µM | [6] 4.89 µM
not listed: [9] | [10]
inactive: all other assays above

CCCNCC(O)COc1ccccc1C(=O)CCc1ccccc1 (centres undefined)
inactive: [2] | [9] | [3] | [4] | [5] | [8]

Cc1c(N)cccc1[N+](=O)[O-]
not listed: [2] | [10]
inactive: all other assays above

CNCCCCOc1ccccc1Cc1ccccc1
inactive: [1] | [4] | [8]
active: [5] 29.8 µM

Cc1ccc(N=Nc2c(O)c(C(=O)O)cc3ccccc23)c(S(=O)(=O)O)c1
inactive: [3] | [4]
active: [10] 21 µM

CN1CCC(N(Cc2cccs2)c2ccccc2)CC1
not listed: [8] | [10]
inactive: all other assays above

CC(C)OC(=O)C(C)N(C(=O)c1ccccc1)c1ccc(F)c(Cl)c1 (centres undefined)
inactive: [1] | [9] | [6]
active: [4] 48.6 µM | [7] 21.7 µM

Clc1ccc(Cn2c(CN3CCCC3)nc3ccccc32)cc1
active: [3] 11.9 µM | [4] 11.9 µM
inactive: [1] | [2] | [5] | [8]

CCCCC1=NC2(CCCC2)C(=O)N1Cc1ccc(-c2ccccc2-c2nn[nH]n2)cc1
inactive: [1] | [9] | [3] | [4] | [5]

CN1CCC(=C2c3ccccc3Sc3ccccc32)CC1
not listed: [8] | [10]
inactive: all other assays above

CCCCCCCCCCCCCCCCOS(=O)(=O)O
inactive: [1] | [9] | [4] | [7] | [6]

CCCCC(CC)CN1C(=O)C2C3C=CC(C3)C2C1=O (centres undefined)
inactive: [1] | [2] | [9] | [7] | [6]
active: [4] 30.6 µM

OCCN1CCN(CCCN2c3ccccc3C=Cc3ccccc32)CC1
inactive: [1] | [3] | [4] | [5] | [8]

COc1cc2nc(N(C)CCCNC(=O)C3CCCO3)nc(N)c2cc1OC (centres undefined)
inactive: [1] | [9] | [6]
active: [7] 15 µM
